Assay outcomes (PubChem)
RGS4-Gao reg: modulators of RGS4 binding to Galphao, primary screen, biochemical, multiplexed bead flow cytometry | Guanine nucleotide-binding protein G(o) subunit alpha (Homo sapiens), P09471 | actives lie on both sides | binding response (% of control), % at 10 µM | 0.33% of 220,000 active; in the data active = binding response below about 49% or above about 150%; inactive = in between;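 also: fluorescent Galphao activated with aluminum fluoride binding bead-coupled RGS4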
Target sequence (P09471 whole entry, looked up): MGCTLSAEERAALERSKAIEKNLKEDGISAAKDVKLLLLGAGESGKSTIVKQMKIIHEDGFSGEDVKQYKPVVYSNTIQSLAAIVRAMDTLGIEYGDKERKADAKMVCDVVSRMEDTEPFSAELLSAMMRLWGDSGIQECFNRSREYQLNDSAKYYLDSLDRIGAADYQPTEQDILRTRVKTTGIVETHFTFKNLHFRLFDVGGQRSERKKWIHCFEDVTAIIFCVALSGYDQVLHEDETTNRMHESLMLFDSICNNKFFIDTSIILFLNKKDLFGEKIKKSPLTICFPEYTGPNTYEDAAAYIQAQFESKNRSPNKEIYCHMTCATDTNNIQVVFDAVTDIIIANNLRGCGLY
RGS16-Gao HTS: modulators of RGS16 binding to Galphao, primary screen, biochemical, human proteins, multiplexed bead flow cytometry; Regulator of G-protein signaling 16 (Homo sapiens) + Guanine nucleotide-binding protein …; bead-based flow cytometry RGS16-Galphao binding, fluorescence; actives lie on both sides; binding response (% of control), % at 10 µM; 0.38% of 220,000 active; call rule not given here;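 also: Galphao activated by GDP with aluminum fluoride before binding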
Target sequence (O15492 whole entry, looked up): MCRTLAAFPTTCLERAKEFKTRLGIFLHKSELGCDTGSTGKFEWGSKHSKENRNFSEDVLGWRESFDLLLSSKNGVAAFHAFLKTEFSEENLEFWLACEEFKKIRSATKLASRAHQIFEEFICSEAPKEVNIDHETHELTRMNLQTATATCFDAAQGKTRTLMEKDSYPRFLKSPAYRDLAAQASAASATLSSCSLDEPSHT
Target sequence (P09471 whole entry, looked up): as the sequence (P09471 whole entry, looked up) above
GSH fluor: compound fluorescence on glutathione beads, profiling panel, artefact control, biophysical, 488/530 nm, flow cytometry; GSH beads flow cytometry, compound fluorescence 488/530 nm; active compounds read high; fluorescence (KMESF) at 10 µM; 0.25% of 190,000 active; AID 1776, 2009; in the data active = fluorescence above about 89;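 also: glutathione beads carrying GST-tagged Bcl family fusion proteins plus one bare bead set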
Avidin fluor: green autofluorescence of compounds with avidin beads – biophysical, 488/530 nm, flow cytometry, artefact control, profiling panel; 0.38% of 220,000 active; fluorescence (KMESF) at 10 µM; compound fluorescence 488/530 nm; active compounds read high; in the data active = fluorescence above about 47
RGS7-Gao reg: RGS7-Galphao binding modulators, primary screen, biochemical, multiplexed bead flow cytometry; Guanine nucleotide-binding protein G(o) subunit alpha (Homo sapiens), P09471; actives lie on both sides; binding response (% of control), % at 10 µM; 0.35% of 220,000 active; in the data active = binding response below about 49% or above about 150%; inconclusive = no clear call, values can overlap the other calls; inactive = in between;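 also: fluorescent Galphao held in activated GDP-AlF4 state binding bead-coupled RGS7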
RGS8-Gao reg: RGS8-Galphao binding modulators, primary screen, biochemical, multiplexed bead flow cytometry. Guanine nucleotide-binding protein G(o) subunit alpha (Homo sapiens), P09471. actives lie on both sides. response (percent of control binding), % at 10 µM. AID 1423, 2008. 0.34% of 220,000 active; in the data active = response below about 60% or above about 140%; inactive = in between;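 also: Galphao activated as the GDP aluminium fluoride complex binding bead-coupled RGS8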
A number is an active result; n = inactive; u = inconclusive; x = no result shown; [ ] = another dose, or the depositor's remark. In the library only some 1.2% were active in any assay of this set; here they are far more common.

SMILES	RGS4-Gao reg	RGS16-Gao HTS	GSH fluor	Avidin fluor	RGS7-Gao reg	RGS8-Gao reg
C=CCOc1c(Cl)cc(CNc2nccs2)cc1OC	n	n	n	n	n	n
O=c1c2ccccc2c(C=NC2CCS(=O)(=O)C2)c(O)n1-c1ccccc1 (stereo not drawn)	n	n	n	n	n	n
Cc1ccc2c(CSc3nnc(C4CC4)n3N)cc(=O)oc2c1	n	n	262	n	n	n
Cc1cc(OCC(=O)Nc2ccccc2F)nc(C(C)C)n1	n	n	n	n	n	n
CCn1c(=O)c(C(=O)Nc2nc3ccccc3[nH]2)c(O)c2ccccc21	n	n	114	n	n	n
Cc1c(NC(=S)NC(=O)C(C)(C)C)c(=O)n(-c2ccccc2)n1C	n	n	n	n	n	n
c1ccc(COc2ccccc2CNc2nn[nH]n2)cc1	n	n	n	n	u	n
COc1ccc(-c2[nH]nc3c2C(c2ccc(OC(=O)N4CCOCC4)cc2)C(C#N)=C(N)O3)cc1 (stereo not drawn)	44	n	n	n	45	52
CCCCC1C(C#N)=C(C)NC2=C1C(=O)CC(C)(C)C2 (stereo not drawn)	n	n	253	n	n	n
COc1ccc(CN2CCN(C(=O)C3CCC(CNS(=O)(=O)c4ccc(C)cc4)CC3)CC2)c(OC)c1OC (stereo not drawn)	n	n	n	n	n	n
CCn1c(C)nc2cc(C(=O)NNC(=S)NC(=O)c3ccccc3)ccc21	n	n	n	n	n	n
O=c1[nH]c2ccc(NC(=S)Nc3ccc(F)cc3)cc2[nH]1	n	n	x	n	u	n
O=C(Nc1cccnc1)c1c(O)c2cccc3c2n(c1=O)CC3	170.9[activator]	n	231	n	n	n
CCC(C)(C)NC(=O)c1cc(C(=O)OC)cc([N+](=O)[O-])c1	n	n	n	n	n	n
COc1ccc(/C(N)=N/OC(=O)c2ccc3c(c2)OCO3)cc1	n	n	n	48	n	n
Cn1c2ccccc2c2c(C(=O)N3CCN(C(=O)c4ccco4)CC3)cn(C3CCCCC3)c(=O)c21	n	n	149	n	n	n
Cc1nc2ccc(NC(=O)Cc3ccccc3F)cc2s1	n	n	n	53	u	n
Cc1ccc(S(=O)(=O)Nc2n[nH]nc2C(=O)NC2CCCCC2)cc1	n	n	n	n	n	n
COc1ccc(Cl)cc1C(=O)NNC(=S)NC(=O)c1cc(-c2ccc(Cl)cc2)nc2ccccc12	11	19	n	n	21	37
COCCCn1c(SCC(=O)NCc2ccccc2)nc2ccccc2c1=O	n	n	n	n	n	n
COc1ccc(/C=N/n2c(C)cc(C)c(C(N)=O)c2=O)cc1	n	n	255	n	n	n
CCOC(=O)C1CCN(C(=O)CSc2ccc(Br)cc2)CC1	n	n	n	n	n	n
CCOC(=O)C1=C(C)OC(N)=C(C(=O)OCC)C1c1ccncc1 (stereo not drawn)	n	n	244	n	n	n
COc1ccccc1OCCCOc1ccc(C)cc1Br	n	n	n	n	n	n
O=c1c2ccccc2sn1-c1nccs1	n	n	n	n	n	n
SMILES	RGS4-Gao reg	RGS16-Gao HTS	GSH fluor	Avidin fluor	RGS7-Gao reg	RGS8-Gao reg
Cc1cccc2sc(NC(=O)c3ccc(Cl)s3)nc12	n	n	n	n	n	n
Cc1ccc(C)c(OCC(=O)N/N=C/c2c(C)nn(-c3ccccc3)c2Cl)c1	n	n	n	56	n	n
O=C(Nc1c(C(=O)Nc2ccccc2)cnn1-c1ccccc1)c1ccco1	n	n	n	n	n	n
Cc1cc(C(=O)Nn2c(C)nc3ccccc3c2=O)ccc1[N+](=O)[O-]	n	n	n	n	n	n
O=C1C2(CCCC13COC(c1ccc(O)cc1)OC3)COC(c1ccc(O)cc1)OC2 (stereo not drawn)	n	n	x	n	u	n
CCOC(=O)c1nn(-c2ccccc2)c(=O)cc1SC(C)C	n	n	n	n	n	n
O=c1c(-c2ccnn2-c2ccccc2F)cnc2n1CCS2	n	n	249	n	n	n
NS(=O)(=O)c1cc(C(=O)OCC(=O)NC2CC2)ccc1Cl	n	n	n	n	n	n
CCOc1ccccc1NC(=O)N1CCC(c2nc3ccccc3[nH]2)CC1	n	n	259	n	n	n
COCCCn1c(SCC(=O)Nc2ccc(C(C)=O)cc2)nc2ccccc2c1=O	n	n	259	n	n	n
N#CC1=C(N)OC2=C(CC/C2=C\c2ccccc2Cl)C1c1ccccc1Cl (stereo not drawn)	n	n	n	n	n	n
CCCN(CCC)S(=O)(=O)c1ccc(NS(=O)(=O)c2ccc(F)cc2)cc1	n	n	n	52	n	n
CC(NC(=O)c1ccc2nc[nH]c2c1)c1ccccc1 (stereo not drawn)	n	n	n	n	n	n
Cc1oc(C)c2c(=O)ccc3c(c12)OC(N)=C(C#N)C3c1ccccc1Cl (stereo not drawn)	n	n	138	n	n	n
CC(C)NC(=O)CSCc1c(F)cccc1Cl	n	n	121	n	n	n
O=C(COC(=O)c1cc(S(=O)(=O)N2CCc3ccccc3C2)ccc1Cl)NCc1ccco1	n	n	n	n	n	n
Nc1c(C(=O)N/N=C/c2ccc([N+](=O)[O-])cc2)sc2nnc(-c3ccccc3)c(-c3ccccc3)c12	n	n	x	n	u	n
CCCn1c(-c2ccc[nH]c2=O)nc2cc(C)c(C)cc21	n	n	n	n	n	n
CCOCCCNCc1c(Cl)cccc1Cl	n	n	n	60	n	n
O=C(O)c1cc(NCc2ccccc2C(F)(F)F)ccc1N1CCOCC1	n	n	n	52	n	n
Cc1ccsc1C(=O)OC1CCOC1=O (stereo not drawn)	n	n	271	n	n	n
CN(C)c1nc(N)nc(N(c2ccccc2)c2ccccc2)n1	n	n	n	n	n	n
COc1ccc(Cl)cc1C(=O)Nc1nnn(C)n1	n	n	257	n	n	n
N#Cc1c(N)oc(-c2ccccc2)c1-c1ccccc1	n	n	268	n	n	n
CCN(CC)CC(=O)Nc1c(C#N)cnn1-c1ccccc1	n	n	x	n	u	n
COC(=O)CCNS(=O)(=O)c1ccc2ccccc2c1	n	n	n	66	n	n
OC1CCCN(Cc2ccc3ccc4cccc5ccc2c3c45)C1 (stereo not drawn)	n	n	n	142	n	n
Cc1ccc(NC(=O)CSc2nnc(-c3n[nH]c4ccccc34)n2-c2ccccc2)c(C)c1	n	n	n	n	n	n
